Test results taken from PubChem BioAssay (NCI).
This is part of a sample that, as a whole, favours compounds with a hit. Of some 83,000 tested, about 20% had one in any assay.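 In brief: 96-well plates, 48 h treatment, single concentration, percent growth endpoint.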 A number with no mark means an inactive call. Calls of active or inactive are those of the source. Rule for the calls: active = growth percent below 10; inactive = the rest.

How the values were obtained:
Test in all cases: NCI-60 one-dose screen, 48 h (100 = growth as untreated, 0 = no growth, -100 = all killed)
Conditions in all cases: 10 µM unless noted
NCI-H23 lung = tested on: NCI-H23 lung
NCI-H226 lung = tested on: NCI-H226 lung
NCI-H322M lung = tested on: NCI-H322M lung
HOP-62 NSCLC = tested on: HOP-62 NSCLC
NCI-H460 lung = tested on: NCI-H460 lung
NCI-H522 lung = tested on: NCI-H522 lung
A549/ATCC NSCLC = tested on: A549/ATCC NSCLC
786-0 renal = tested on: 786-0 renal
COLO 205 colon = tested on: COLO 205 colon
DU-145 prostate = tested on: DU-145 prostate
K-562 leukemia = tested on: K-562 leukemia
MALME-3M melanoma = tested on: MALME-3M melanoma
MDA-MB-231 breast = tested on: MDA-MB-231 breast
RXF 393 renal = tested on: RXF 393 renal
SF-268 CNS = tested on: SF-268 CNS
SF-295 CNS = tested on: SF-295 CNS
SF-539 CNS = tested on: SF-539 CNS
UACC-257 melanoma = tested on: UACC-257 melanoma
M14 melanoma = tested on: M14 melanoma

SMILES | growth (NCI-H23 lung) | growth (NCI-H226 lung) | growth (NCI-H322M lung) | growth (HOP-62 NSCLC) | growth (NCI-H460 lung) | growth (NCI-H522 lung) | growth (A549/ATCC NSCLC) | growth (786-0 renal) | growth (COLO 205 colon) | growth (DU-145 prostate) | growth (K-562 leukemia) | growth (MALME-3M melanoma) | growth (MDA-MB-231 breast) | growth (RXF 393 renal) | growth (SF-268 CNS) | growth (SF-295 CNS) | growth (SF-539 CNS) | growth (UACC-257 melanoma) | growth (M14 melanoma)
CC1=CC(=O)OC1C/C=C(\C)CCC1[C@@]2(C)CCC[C@@](C)(C(=O)O)C2CC[C@@]1(C)O (some centres undefined) | 68.4% | 43.7% | 55% | 51.7% | 9.27% (active) | 59.3% | 29.3% | 54.6% | 86.7% | 36.8% | 28.4% | 58.4% | 34.3% | 49.2% | 71.4% | 85.5% | 81.3% | 48.6% | 25.7%
COc1ccc(-c2cc(-c3cn(-c4cccc(Cl)c4)nc3-c3ccc(OC)cc3)[nH]c(=S)n2)cc1 | 83% | 85.8% | 95.5% | 99.1% | 33.5% | 77.7% | 50.4% | 96.5% | 86.6% | 50.1% | 101% | 90.9% | 67.7% | 102% | 70.6% | 93% | 92.2% | 71.5% | 92%
CCN(CC)CCNC(=O)C(F)(F)C(F)(F)C(F)(F)F | 114% | 93.7% | 114% | 95.6% | 111% | 110% | 104% | 87.2% | 102% | 115% | 109% | 124% | 104% | 98% | 103% | 101% | 90.7% | 111% | 97.7%
Cc1ccccc1NC(=O)c1sc2nc3c(cc2c1N)C(=O)CCC3 | 50.6% | 65.8% | 71.4% | 38.2% | 15.3% | 12.5% | 37.6% | 51.6% | 6.12% (active) | 18.3% | 22.1% | 66.5% | 61.6% | -10.4% (active) | 65.4% | 57.2% | 27.6% | 61% | 41.5%
CN1C2CCC1/C(=C\c1ccc(Cl)cc1)C(=O)/C2=C/c1ccc(Cl)cc1 | 62.4% | 73.8% | 72.4% | 85.8% | 47% | 54.7% | 63.7% | 75.4% | 41.7% | 41.8% | 34.3% | 73.7% | 67% | 87.2% | 60.5% | 77.4% | 91.5% | 60.9% | 63.8%
CCCC(CCC)(C(N)=O)C(=O)O | 105% | 98.5% | 111% | 98.6% | 115% | 97.2% | 97.8% | 113% | 106% | 108% | 120% | 111% | 116% | 124% | 102% | 107% | 120% | 102% | 108%
COc1ccc2c(c1)N(Cc1ccc(Cl)cc1)CCC2N1CCCC1=O (centres undefined) | 52.7% | 46.5% | 39.9% | 52.4% | 39.1% | 32% | 44.4% | 48.6% | 67.3% | 43.9% | 47.4% | 39.8% | 61.8% | 39.4% | 59.2% | 28.3% | 48.5% | 63.6% | 60.9%
COc1ccc2nc(C)cc(Sc3nc4ccccc4s3)c2c1 | 29.4% | 39.5% | 60% | 57.5% | 34.6% | -20.9% (active) | 35.7% | 73.8% | 33.7% | 37.3% | 4.93% (active) | 25.7% | 27.9% | -16.5% (active) | 42.7% | 82.5% | 55.4% | 49% | 65.5%
c1ccc(-c2ccc(-c3ccccc3)[nH]2)cc1 | 86.5% | 86.5% | 95.6% | 105% | 103% | 85.7% | 88.7% | 96.6% | 127% | 102% | 81.1% | 96.4% | 89.5% | 102% | 98.6% | 109% | 93.9% | 101% | 110%
CCN(CC)CCNC(=O)n1cc(-c2ccncc2)c(-c2cc(Cl)cc(OC)c2)n1 | 80.1% | 38.7% | 114% | 35.9% | 97.9% | 92.3% | 49.5% | 71.5% | 46.2% | 81.3% | 66.7% | 111% | 82.8% | 61.8% | 73.9% | 80.3% | 44% | 89.4% | 108%
COc1cc2ncnc(Nc3ccc(S(=O)(=O)Nc4nccs4)cc3)c2cc1OCCCN1CCOCC1 | 104% | 99.7% | 102% | 93.3% | 105% | 88.6% | 103% | 108% | 103% | 110% | 106% | 99.8% | 99.2% | 111% | 98.3% | 108% | 98.6% | 101% | 107%
Brc1ccsc1Br | 107% | 104% | 125% | 93.4% | 111% | 95.9% | 105% | 108% | 103% | 126% | 108% | 114% | 116% | 117% | 113% | 126% | 106% | 111% | 106%
CS(=O)(=O)c1ccc(C(=O)N/N=C/c2cccc3ccccc23)cc1 | 89.6% | 83.7% | 93.9% | 74.9% | 66.8% | 4.48% (active) | 41.3% | 90.9% | 85.7% | 88.8% | 27.8% | 69.7% | 97.1% | 99.3% | 85.7% | 76% | 89.3% | 41.1% | 66.8%
CC(=O)O[C@@H]1CC2C(C)(C)CCCC2(C)C2=C1C(=O)C(C(C)C)=CC2=O (some centres undefined) | 8.94% (active) | -78% (active) | -19.1% (active) | -25.6% (active) | -8.52% (active) | -27.1% (active) | -35% (active) | 16% | -50.8% (active) | -19.2% (active) | 6.8% (active) | -12.8% (active) | -15% (active) | -57.8% (active) | 27.1% | -34.1% (active) | -39.3% (active) | -52% (active) | -60.9% (active)
CC(SC(C)C(=O)N/N=C/c1cccc(Cl)c1)C(=O)N/N=C\c1cccc(Cl)c1 (centres undefined) | 86.8% | 93.2% | 84.3% | 90.4% | 20.5% | 60% | 15.2% | 90.9% | 74.7% | 71.9% | 79.7% | 88.9% | 28.1% | 91.2% | 69% | 66.2% | 106% | 104% | 85.1%
CCCCCCCCN=C(NCCCCCCCC)SCc1cccc2ccccc12 | -81.2% (active) | -84.2% (active) | -1.49% (active) | -97.7% (active) | -89.1% (active) | -83.3% (active) | -75.8% (active) | -88.1% (active) | -99.7% (active) | -74.3% (active) | -13.4% (active) | -44.3% (active) | -92.6% (active) | -78.6% (active) | -90.8% (active) | -85.1% (active) | -87.1% (active) | -77.7% (active) | -86.6% (active)
